In PubChem BioAssay AID652283 (National Center for Advancing Translational Sciences (NCATS), 2013):
Values joined by “and” are separate entries in the source; they are usually repeats but may differ in a detail not shown here. Identical values can stand only once. Inconclusive results are not listed. Some compounds were tested as several samples or in several runs, with calls that do not always agree. Active and inactive are the calls of the source. The call rests on the fitted dose curve; in most records, active means well fitted inhibition curve with a large enough effect; inconclusive means small, poorly fitted or top-dose-only effect; inactive means no such curve, though single readings can be large or run the other way.

Experiment: qHTS Assay for Lipid Storage Modulators: COS7 Assay against Probe and Analogs
Conditions: COS7 lipid droplet area, BODIPY imaging, 18 h; cells loaded with 400 µM oleic acid
In short: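 COS7 cells treated 17-18 h with compound in 5% FBS medium, 0.2% DMSO and 400 microM oleic acid. Fixed cells stained with BODIPY 493/503 and Hoechst; lipid droplets counted from microscope images by visual review and image segmentation.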

Max response, inactive:
CCOc1cc(F)c(CCNC(=O)c2cc3sccc3n2Cc2ccccc2)cc1OCC -106%
CCn1c(C(=O)NCCc2ccc(OC)c(OC)c2)cc2sccc21 3.82%
CCOc1ccc(CCNC(=O)CN(C)C)cc1OCC -3.2%
Cc1ccc(NC(=O)c2ccc(CN3CCN(C)CC3)cc2)cc1Nc1nc(-c2cccnc2)cs1 -0.902%
COc1cc(Nc2ncc(F)c(Nc3ccc4c(n3)NC(=O)C(C)(C)O4)n2)cc(OC)c1OC -7.73%
CCOC(=O)C1CCN(C(=O)C(C)(C)NC(=O)Nc2cccc(C(=O)OC)c2)CC1 9.87%
CCOc1ccc(CCNC(=O)c2csc(Br)n2)cc1OCC -17.2%
CCOc1ccc(CCNC(=O)C2=C(C)OCCO2)cc1OCC 10.4%
CN(C)Cc1ccc(-c2nc3cccc4c3n2CCNC4=O)cc1 3.13%
O=C(NC1CCCc2c1cnn2-c1ccc(F)cc1F)c1ccccn1 (centres undefined) 16%
O=C(NC1CCCc2c1cnn2-c1ccc(F)cc1F)c1ccn[nH]1 (centres undefined) -5.9%

Potency, active:
COc1ccc(-n2ncc3c2CCCC3NC(=O)c2ccccn2)cc1 (centres undefined) 4.69 µM
CC1=C(C(=O)NC2CCCc3c2cnn3-c2ccc(F)cc2F)OCCO1 (centres undefined) 13.2 µM
CCOc1ccc(CCNC(=O)c2ccnn2Cc2cccc(C)c2)cc1OCC 13.2 µM
CC(C)(C)OC(=O)NCCOCCOCCOc1cccc(-n2ncc3c2CCCC3NC(=O)c2ccccn2)c1 (centres undefined) 14.8 µM
CCOC(=O)C1CCN(C(=O)C(C)(C)NC(=O)Nc2ccc(Oc3ccccc3)cc2)CC1 6.62 µM
CC(C)Oc1ccc(CCNC(=O)c2cc3sccc3n2Cc2ccccc2)cc1OC(C)C 1.66 µM
O=C(NC1CCCc2c1cnn2-c1ccc(F)cc1F)c1ccccn1 (centres undefined) 16.6 µM and 14.8 µM
CCOc1ccc(CCNC(=O)c2cc3sccc3n2Cc2ccccn2)cc1OCC 1.48 µM
